# Bioassay records (PubChem)
# L major viab = Leishmania major promastigote growth inhibition, primary screen. inhibition, % at 10 µM. 9% of 200,000 active. Leishmania major promastigotes, resazurin fluorescence viability; in the data active = inhibition above about 50%;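 also: promastigotes grown with compound for 44 hours at 28 °C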
# WT yeast gro inh = growth inhibition of WT strain, primary screen, mitochondrial fusion inhibitor project, WT and mutant strains, chemical genetic; mitochondrial fusion phenotypic screen; inhibition, % at 10 µM; 2.1% of 190,000 active; in the data active = inhibition above about 58%; tested in S. cerevisiae
# m-calpain inh = inhibitors of pig calpain II, primary screen, biochemical, fluorogenic peptide substrate, 1536-well; AID 1236, 2008; 0.37% of 220,000 active; inhibition, % at 16 µM; purified calpain II, 30 min;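 active = inhibition above about 50%, limit read from the data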
# Cl transport mod = KCC2 cotransporter modulators, thallium flux, primary screen, cell-based, HEK293 KCC2, FluoZin-2 fluorescence, MLSMR. Solute carrier family 12 member 5 (Homo sapiens), Q9H2X9. KCC2 cells, thallium flux FluoZin-2 fluorescence. 2.2% of 190,000 active. B-score of Tl+ flux slope (higher = more flux/activation; lower = inhibition) at 10 µM;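 active = thallium flux slope and its plate-corrected score both differing from the plate sample mean at a set confidence after two filtering rounds, in either direction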;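 also: slope of fluorescence scaled to starting intensity during 10 to 20 s after thallium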
# ROMK mod = ROMK potassium channel modulators, primary screen, cell-based, thallium flux, MLSMR library; ATP-sensitive inward rectifier potassium channel 1 (Homo sapiens), P48048; Tet-inducible ROMK, thallium flux fluorescence; actives lie on both sides; B-score at 10 µM; 2% of 130,000 active; AID 1918, 2009;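 active = signal ratio slope over the read window, or its plate-corrected B-score, at least 3 SD from the plate mean, either direction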;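 also: B-score of the F/F0 ratio slope over 7 to 12 s after thallium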
# Target sequence (P48048 whole entry, looked up): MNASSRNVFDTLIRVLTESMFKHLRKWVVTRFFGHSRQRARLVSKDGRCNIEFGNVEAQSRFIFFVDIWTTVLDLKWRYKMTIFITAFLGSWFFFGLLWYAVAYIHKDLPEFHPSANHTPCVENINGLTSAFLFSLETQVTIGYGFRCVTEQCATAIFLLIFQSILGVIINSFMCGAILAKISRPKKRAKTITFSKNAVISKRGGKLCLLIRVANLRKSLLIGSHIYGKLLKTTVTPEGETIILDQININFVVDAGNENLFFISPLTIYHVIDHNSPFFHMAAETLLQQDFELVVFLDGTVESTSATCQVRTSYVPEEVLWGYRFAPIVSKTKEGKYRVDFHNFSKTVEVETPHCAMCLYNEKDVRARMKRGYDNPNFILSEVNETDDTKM
# The depositor's hits bear a star; i = inactive; x = not tested or not shown. An excerpt weighted towards active compounds, which were near 12% of everything screened.
SMILES,L major viab,WT yeast gro inh,m-calpain inh,Cl transport mod,ROMK mod
COc1ccc(CNS(=O)(=O)c2ccc(C3CNC(=O)C3)cc2)cc1 (configuration not stated),0,-14,-24,-1.5,x
Cc1ccc(NCCC(=O)c2cccc([N+](=O)[O-])c2)c(C)c1,97*,11,25,x,x
COc1ccc(NC(=O)c2cc(-c3cc(C)cc(C)c3O)n[nH]2)cc1Cl,100*,66*,-250,-0.81,x
CCN(C(=S)Nc1cc(S(=O)(=O)N2CCOCC2)ccc1Cl)c1cccc2ccccc12,65*,11,-110,-0.33,0.09
COc1ccc(NS(=O)(=O)c2ccc(O)c(C(=O)OCC(=O)Nc3ccc4c(c3)OCCO4)c2)cc1,-8,-14,-44,-0.46,-0.14
CCN(CC)CCNC(=O)C(=O)NCC1OCCN1S(=O)(=O)c1ccc([N+](=O)[O-])cc1 (configuration not stated),-4,-17,-16,0.18,0.48
Cc1c(NC(=O)c2cc3c(s2)CCCC3)c(=O)n(-c2ccccc2)n1C,2,-4,21,1.2,1.7
O=C(CSc1ccc(Cl)cc1)Nc1cccc(NC(=O)c2ccco2)c1,97*,-11,16,x,-0.27
Cc1ccc(Nc2c(-c3ccccc3O)nc3cnccn23)cc1,79*,23,7,-0.41,-1.9
Cc1ccccc1NC(=S)N(C)Cc1cccs1,-2,2,23,0.61,x
COc1ccc(CNC(=O)c2cccc(NC(=O)c3ccccc3)c2)cc1,18,5,12,-0.18,0.092
COc1ccc(C(=O)NCc2nnc(SCC(=O)N3CCOCC3)o2)cc1OC,-8,-13,-20,-0.052,0.35
COc1cc(OC)nc(Oc2ccccc2C(=O)Oc2cccc(C)c2)n1,7,60*,33,-1.4,x
CCOc1ccccc1OCCN1CCC(Cc2ccccc2)CC1,99*,9,1,0.93,-2.8
COc1ccccc1NC(=O)c1ccc(NS(=O)(=O)c2ccc(F)c(F)c2F)cc1,66*,2,2,-1.2,-0.85
CC1=CC(=O)C=C(C)C1=NOc1ccc([N+](=O)[O-])cc1,60*,-31,-2,0.58,0.32
CCc1nnc(NC(=O)Cn2nnc(-c3ccccc3F)n2)s1,-9,16,-23,-0.6,-0.038
Cc1ccc(N2C(=O)C3C4C=CC(CNC(=S)Nc5ccc(Cl)cc5)(O4)C3C2=O)cc1 (configuration not stated),83*,14,19,0.087,-0.74
O=S(=O)(NC1CCCCC1Sc1ncccn1)c1ccc(Cl)cc1 (configuration not stated),38,6,7,0.75,0.46
CCOC(=O)c1cnc2cc(-c3ccc(C)cc3)nn2c1-c1ccccc1,5,-2,-193,-1.1,x
COc1ccc(C[C@H]2CN3C(=NC[C@@H]3C(C)C)N2CCNC(=O)CCC2CCCCC2)cc1,34,0,-7,-0.29,x
O=C(NC(Cc1c[nH]c2ccccc12)C(=O)O)/C(=C\c1ccc2c(c1)OCO2)NC(=O)c1ccccc1 (configuration not stated),x,x,-5,0.57,x
Cc1nn(C)c(C)c1S(=O)(=O)N1CCCC(C(=O)NCCc2ccc(Cl)cc2)C1 (configuration not stated),-10,-4,-17,-0.8,x
COc1ccc(OC)c(-c2csc(NC(=O)CSc3ccc([N+](=O)[O-])cc3)n2)c1,85*,33,-22,0.026,0.71
O=C(CCc1nnc(CCCCc2ccccc2)o1)N1CCCCC1CCO (configuration not stated),x,x,-9,0.056,x
SMILES,L major viab,WT yeast gro inh,m-calpain inh,Cl transport mod,ROMK mod
O=C1c2ccccc2C(=O)N1CN(C(=O)c1ccccc1[N+](=O)[O-])c1ccc(F)cc1,-6,-6,6,0.19,0.058
CCOC(=O)C1(CCOc2ccccc2)CCN(Cc2ccc(-n3cccn3)cc2)CC1,90*,14,-12,0.037,-1.3
COc1ccc2oc(=Nc3cc(F)ccc3F)c(C(N)=O)cc2c1,59*,2,-20,0.014,x
CCOc1ccc(-c2nc(N)ncc2Oc2cccc(OC)c2)c(O)c1,36,11,-29,-1.1,1.1
O=C(Oc1ccccc1C(=O)N1CCOCC1)c1ccccc1,-4,-7,-13,-0.015,-0.23
Cc1[nH]n(-c2ccc([N+](=O)[O-])cc2)c(=O)c1C=NCCN1CCN(C(=O)C(C)C)CC1,-2,63*,-9,1.4,-1.1
